Screens as filed in PubChem BioAssay.
SARS PLpro yeast: inhibitors of SARS-CoV papain-like protease in yeast. 0.19% of 330,000 active. AID 485353. Potency, µM (doses to about 32.9 µM), hits mostly activators. S. cerevisiae expressing SARS-CoV PLpro, growth rescue; further: nearly all actives have a fitted effect of over 55% in size
RE007 growth inh: less growth of the S. pombe RE007 Vpr strain | S. pombe RE007 Vpr strain, BacTiter-Glo ATP luminescence, 24 h | Potency, µM (titrated, usually from 92.2 µM), hits mostly inhibitors | 0.21% of 360,000 active | AID 651644; active means well fitted falling curve with a large enough effect; inconclusive means small, poorly fitted or top-dose-only effect; inactive means no such curve, though single readings can be large or run the other way; further: nearly all actives have a fitted effect of over 50% in size
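Fission yeast RE007 carrying one integrated HIV-1 vpr copy, seeded at OD 0.01 in PMG+AL medium with 23 nL pinned compound. Grown 24 h at 30 degrees; viability read by BacTiter-Glo luminescence after 5 min.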
NS1 inh: inhibitors of influenza NS1 protein function. Potency, µM (doses to about 46.1 µM). 0.4% of 270,000 active. AID 2326; further: actives are rising curves; nearly all actives have a fitted effect of over 50% in size
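S. cerevisiae expressing influenza A NS1, grown in glucose, washed, then diluted 1:100 into pH 6.0 -URA galactose medium with 23 nl compound. Growth recovery read as OD600; NS1-free strain serves as control.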
Pf growth 96h: inhibits malaria parasite growth, 96 h. Potency, µM (top dose mostly 28.7 µM), hits mostly inhibitors. P. falciparum luciferase reporter growth, 96 h. 6.9% of 320,000 active; active means well fitted inhibition curve with a large enough effect; inconclusive means small, poorly fitted or top-dose-only effect, or another doubt; inactive means no such curve, though single readings can be large or run the other way
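P. falciparum expressing integrated firefly luciferase grown in erythrocytes (2% hematocrit, 0.05% parasitemia final) with compounds for 96 hours at 37 C, 5% CO2. Growth inhibition read as loss of luminescence after adding luciferase detection reagent.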
Pf growth 48h: P. falciparum growth inhibition at 48 hours (one generation) | P. falciparum luciferase growth in erythrocytes, 48 h | Potency, µM (series often up to 28.7 µM), actives largely listed as inhibitors | 5.9% of 310,000 active | AID 504832; active means well fitted inhibition curve with a large enough effect; inconclusive means small, poorly fitted or top-dose-only effect, or another doubt; inactive means no such curve, though single readings can be large or run the other way
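Cell-based growth assay: transgenic P. falciparum expressing firefly luciferase, cultured in red cells within RPMI 1640 containing 0.5% w/v Albumax, 24 mM bicarbonate and gentamycin. A drop in luciferase activity indicates inhibition.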
Numbers stand for hits; - = inactive; ? = inconclusive; . = no result shown; [ ] = another dose, or the depositor's remark. Rows were chosen to be rich in hits. Some 9.5% of all compounds tested hit in one or more screens of this group. Unless noted, the call rests on the fitted dose curve.

SMILES	SARS PLpro yeast	RE007 growth inh	NS1 inh	Pf growth 96h	Pf growth 48h
Nc1ccccc1-[n+]1c(-c2ccccc2)cc(-c2ccccc2)cc1-c1ccccc1	-	-	-	2.08µM	4.65µM
CC1CCCCN1S(=O)(=O)c1ccc(N(C(=O)c2cnccn2)C(C(=O)NC2CCCC2)c2cccs2)cc1 (stereo not drawn)	-	-	-	?	13.1µM
COc1ccc(OC)c(C(=O)CSc2nnc(Cc3cccs3)n2CCc2ccccc2)c1	-	-	-	13µM	12µM
CCOC(=O)C1=C(COC(=O)Cc2ccccc2[N+](=O)[O-])NC(=O)NC1C (stereo not drawn)	.	-	.	.	.
CC(=O)O[C@H]1C(=O)[C@]2(C)[C@H]([C@H](OC(=O)c3ccccc3)[C@]3(O)C[C@H](OC(=O)[C@H](O)[C@@H](NC(=O)c4ccccc4)c4ccccc4)C(C)=C1C3(C)C)[C@]1(OC(C)=O)CO[C@@H]1C[C@@H]2O	.	-	.	.	.
Cc1ccc(NC(=S)NNc2ncc(C(F)(F)F)cc2Cl)cc1	-	-	-	10.4µM	?
CCOc1ccc(CCNC(=O)C2CCC(=O)N2CCc2ccccc2)cc1OCC (stereo not drawn)	-	-	-	13µM	.
CN1c2ccccc2-c2nc3ccccc3n2C1c1ccncc1 (stereo not drawn)	-	-	-	?	?
Cc1nc(CN(C)Cc2nc(Cc3cccc(F)c3)no2)cs1	-	-	-	-	-
Cc1ccc(S(=O)(=O)N2CCOCC2)cc1C(=O)OCCOc1cccc(Cl)c1	-	-	.	10µM	?
Nc1nonc1-n1nnc(C(=O)N/N=C/c2cccc(Cl)c2)c1-c1cccs1	-	-	-	2.33µM	4.65µM
CN(C)CCC#CC(O)(c1ccccc1)c1ccccc1	-	-	-	?	12µM
COc1ccc(C(=O)N(C)[C@H]2C[C@H]3c4[nH]c5ccccc5c4CCN3C(=O)[C@H]2CO)cc1	.	-	.	.	.
COc1ccc(C(=O)NCc2ccc3c(c2)cc(C)n3C)cc1	-	-	-	-	-
COC(=O)C1=C(c2ccc(-c3ccccc3)c(F)c2)C[C@@H]2CC[C@H]1N2C(=O)N1CCC(O)CC1	-	-	.	?	?
O=C(N/N=C/c1ccc(N2CCOCC2)s1)c1ccccc1Cl	-	-	.	?	-
O=C(CNc1cccc2ccccc12)N/N=C/c1ccc([N+](=O)[O-])o1	-	-	-	1.17µM	3.29µM
O=C([O-])c1ccccc1-[n+]1c(-c2ccccc2)cc(-c2ccccc2)cc1-c1ccccc1	-	-	.	4.65µM	11.7µM
Cc1nc2ccc(F)cc2cc1C(=O)NCC1CCCO1 (stereo not drawn)	-	-	-	6.6µM	?
Cc1ccccc1CN(C)C1CCN(C)CC1	-	-	-	?	-
CCOC(=O)C1(C)NC(c2cccs2)C2C(=O)N(c3ccc(C)cc3)C(=O)C21 (stereo not drawn)	-	-	.	-[5.75 µM]	-
CCCn1c(=O)c2c(nc3n2CCN3Cc2ccco2)n(C)c1=O	-	-	.	-	-
CCCSc1nnc(CNC(=O)C23CC4CC(CC(C4)C2)C3)n1Cc1ccccc1	-	-	-	?	13.1µM
CCCC1(CCC)NC(=O)N(CC(=O)N2CCc3ccccc32)C1=O	-	-	.	.	.
COc1ccc(OC)c(C2Nc3ccccc3NC3=C2C(=O)CC(C)(C)C3)c1 (stereo not drawn)	-	-	-	4.1µM	-
SMILES	SARS PLpro yeast	RE007 growth inh	NS1 inh	Pf growth 96h	Pf growth 48h
C[N@@+]1(CC[N@@+]2(C)CCC[C@H]2c2cccnc2)CCC[C@@H]1c1cccnc1	.	.	-	.	.
CC(NC(=S)Nc1cccc(C(F)(F)F)c1)C(C)(C)C (stereo not drawn)	-	-	-	13.1µM	?
OC1Cc2ccccc2C1Nc1cccc(C(F)(F)F)c1 (stereo not drawn)	.	-	.	.	.
Cc1cc(C(=O)NCC(c2ccco2)N(C)C)no1 (stereo not drawn)	-	-	-	9.3µM	-
Cc1ccc(CNC(=O)CSc2nc3ccsc3c(=O)n2Cc2ccccn2)cc1	-	-	.	-	-
CC1CCCCN1CCCNc1ccc(C(CC(N)=O)NC(=O)Cc2cccc3ccccc23)cc1[N+](=O)[O-] (stereo not drawn)	-	-	-	2.08µM	?
CC(O)(c1ccc(F)c(F)c1)c1nc(-c2ccoc2)cs1 (stereo not drawn)	.	-	.	.	.
CCOc1ccc(C(=O)NCC2CCCO2)cc1 (stereo not drawn)	-	-	?	.	-
CC1(C(=O)NS(=O)(=O)C2CC2)CCCN(C(=O)c2ccc3ccccc3c2)C1 (stereo not drawn)	.	-	.	.	.
CN(C(=O)COC(=O)/C=C/c1ccc(C(F)(F)F)cc1)C1CCS(=O)(=O)C1 (stereo not drawn)	-	-	-	-	-
Nc1nc(NCCCN2CCOCC2)nc(Nc2cccc(F)c2)c1[N+](=O)[O-]	-	-	-	?	-
O=C(Nc1ccc(F)cc1)c1ccc(CN2CCc3ccccc3C2)cc1	-	-	-	?	-
COc1ccc(CC(=O)NCC2CCCN(Cc3ccc(F)cc3F)C2)cc1 (stereo not drawn)	-	-	-	?	-
O=C(C1=C[C@H](c2ccccc2)C[C@H](OCc2ccc(CO)cc2)O1)N1CCN(Cc2ccc3c(c2)OCO3)CC1	-	-	-	13µM	?
COc1ccc(CNC(=O)CS(=O)Cc2nc(-c3ccc(C)cc3)oc2C)cc1 (stereo not drawn)	-	-	-	7.38µM	.
Cc1cc(NC(=O)CS(=O)(=O)c2cn(Cc3ccccc3Cl)c3ccccc23)no1	-	-	?	0.586µM	-
N/N=C(/Cc1nc2ccccc2[nH]1)c1ccc([N+](=O)[O-])cc1	-	13µM	.	-	?
CCOC(=O)c1c(-c2ccc(F)cc2)csc1NC(=O)CN1C(=O)NC2(CCCCC2C)C1=O (stereo not drawn)	-	-	-	9.3µM	10µM
C=CCN(CC=C)C(=S)NC(=O)c1ccc(OC)c(Br)c1	-	?	-	14.7µM	10.4µM
COC(=O)C1=C(C)N(Cc2ccc(OC)cc2)C(=O)/C1=C\c1ccco1	-	-	-	?	?
O=C(CNc1ccc2c(c1)OCO2)N/N=C\c1cn(Cc2ccccc2)c2ccccc12	-	-	-	?	-
